# In the library only some 1.2% were active in any assay of this set; here they are far more common.
# RGS7-Gao: modulates binding of RGS7 to human Galphao; Multiplexed bead flow cytometry; actives lie on both sides; binding response (% of control), % at 10 µM; 0.35% of 220,000 active; AID 1439; in the data active means binding response below about 49% or above about 150%; inconclusive means no clear call, values can overlap the other calls; inactive means in between;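 further: fluorescent Galphao held in activated GDP-AlF4 state binding bead-coupled RGS7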
# Target sequence (P09471 whole entry, looked up): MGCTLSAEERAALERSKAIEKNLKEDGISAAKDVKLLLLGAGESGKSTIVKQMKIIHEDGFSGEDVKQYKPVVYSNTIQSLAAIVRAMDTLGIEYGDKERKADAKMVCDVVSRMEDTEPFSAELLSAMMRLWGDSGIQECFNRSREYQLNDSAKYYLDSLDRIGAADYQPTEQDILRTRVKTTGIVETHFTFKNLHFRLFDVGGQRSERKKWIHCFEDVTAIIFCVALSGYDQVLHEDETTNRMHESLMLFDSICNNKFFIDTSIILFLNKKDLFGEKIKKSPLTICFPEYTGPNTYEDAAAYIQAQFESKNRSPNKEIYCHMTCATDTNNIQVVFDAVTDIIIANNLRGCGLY
# RGS8-Gao reg: regulators of human RGS8-Galphao interaction. P09471. multiplexed bead flow cytometry, RGS8-Galphao binding; actives lie on both sides. response (percent of control binding), % at 10 µM. 0.34% of 220,000 active; in the data active means response below about 60% or above about 140%; inactive means in between;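 further: Galphao activated as the GDP aluminium fluoride complex binding bead-coupled RGS8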
# RGS16-Gao: modulates binding between human RGS16 and Galphao. AID 1441. 0.38% of 220,000 active. O15492+P09471. binding response (% of control), % at 10 µM. bead-based flow cytometry RGS16-Galphao binding, fluorescence; actives lie on both sides;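 further: Galphao activated by GDP with aluminum fluoride before binding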
# RGS4-Gao reg: modulates binding of RGS4 to human Galphao | Multiplexed bead flow cytometry; actives lie on both sides | binding response (% of control), % at 10 µM | 0.33% of 220,000 active | AID 1415; in the data active means binding response below about 49% or above about 150%; inactive means in between;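 further: fluorescent Galphao activated with aluminum fluoride binding bead-coupled RGS4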
# Avidin bead fluor: avidin bead compound fluorescence profile; Avidin beads, compound fluorescence 488/530 nm, flow cytometry; hits give high values; fluorescence (KMESF) at 10 µM; 0.38% of 220,000 active; in the data active means fluorescence above about 47
# GSH bead fluor: GSH bead compound fluorescence profile. GSH beads flow cytometry, compound fluorescence 488/530 nm; hits give high values. 0.25% of 190,000 active. fluorescence (KMESF) at 10 µM; in the data active means fluorescence above about 89;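 further: glutathione beads carrying GST-tagged Bcl family fusion proteins plus one bare bead set; values are compound well signal with DMSO vehicle wells as background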
# RGS-Gao: regulators of human RGS4-Galphao interaction; AID 1504; 99% of 1,600 active; multiplexed bead flow cytometry, RGS–Galpha-o binding; shares compounds with RGS16-Gao; RGS4–Galpha-o binding response, % at 10 µM;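 further: fluorescently labeled Galpha-o bound to GDP with aluminium fluoride binding biotinylated RGS beads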
# Avidin counter: interferes with biotinylated probe binding to avidin beads; shares compounds with RGS16-Gao; streptavidin beads, fluorescein-biotin binding, flow cytometry; inhibition, % at 10 µM; 1,700 tested, under 10 active; AID 1783;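 active means inhibition above 50%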;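 further: median green fluorescence of gated singlet beads compared with DMSO control wells; 0% = DMSO wells and 100% = complete loss of bead fluorescence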
# RGS8-Gao confirm: confirmation of regulators of human RGS8-Galphao interaction; shares compounds with RGS16-Gao; bead-based flow cytometry RGS8-Galphao binding, fluorescence; actives lie on both sides; binding response (% of control), % at 10 µM; 3% of 1,700 active; AID 1836; in the data active means binding response below about 72% or above about 130%; inactive means in between;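 further: Galphao activated as GDP AlF4 complex before binding bead RGS8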
# RGS7-Gao confirm: RGS7-Galphao interaction regulation, single point confirmation; shares compounds with RGS16-Gao; bead-based flow cytometry RGS7-Galphao binding; actives lie on both sides; response (percent of control binding), % at 10 µM; 7.8% of 1,700 active; in the data active means response below about 75% or above about 130%; inactive means in between;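 further: fluorescent Galphao activated with GDP and aluminum fluoride binding bead-coupled RGS7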
# RGS16-Gao single: confirmation of regulators of human RGS16-Galphao interaction. bead-based flow cytometry, RGS16-Galphao binding; actives lie on both sides. response (% of control binding), % at 10 µM. shares compounds with RGS16-Gao. 4% of 1,700 active; in the data active means response below about 74% or above about 130%; inactive means in between;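 further: Galphao activated as the GDP aluminium fluoride complex binding bead-coupled RGS16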
# RGS4-Gao single: RGS4-Galphao interaction regulation, single point confirmation | shares compounds with RGS16-Gao | RGS4-Galphao binding, multiplexed bead flow cytometry; actives lie on both sides | binding response (% of control), % at 10 µM | 4% of 1,700 active | AID 1840; in the data active means binding response below about 74% or above about 130%; inactive means in between
# RGS19-Gao conf: confirmation of regulators of human RGS19-Galphao interaction; shares compounds with RGS16-Gao; bead-based flow cytometry RGS19-Galphao binding; actives lie on both sides; 5% of 1,700 active; AID 1841; response (percent of control binding), % at 10 µM; in the data active means response below about 50% or above about 160%; inactive means in between;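 further: 100% = no compound control and 0% = blank background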
# * = called active by the depositor; i = inactive; ? = inconclusive; . = no result given; [ ] = another dose, or the depositor's remark. Unless noted, how the calls were made is not given here.
SMILES,RGS7-Gao,RGS8-Gao reg,RGS16-Gao,RGS4-Gao reg,Avidin bead fluor,GSH bead fluor,RGS-Gao,Avidin counter,RGS8-Gao confirm,RGS7-Gao confirm,RGS16-Gao single,RGS4-Gao single,RGS19-Gao conf
COc1ccccc1-c1nn2c(-c3ccco3)nnc2s1,94,100,96,98,2,16,.,.,.,.,.,.,.
O=C(Nc1cccnc1Cl)c1ccc(=O)oc1,?,104,107,102,6,.,.,.,.,.,.,.,.
Cc1ccc(OCCNS(=O)(=O)c2cccs2)cc1,154*[activator],126,157,159*[activator],8,30,.,-2,96,96,91,93,81
COc1ccc(OCCOc2ccccc2[N+](=O)[O-])cc1,111,126,180*[activator],117,15,10,117*,0,100,103,101,102,94
O=S(=O)(NCC1CCCO1)c1ccc(Cl)nc1 (stereo unspecified),.,.,.,.,.,.,.,-2,109,109,108,109,105
CCCn1c(N)nc2ccccc21,115,144*[activator],369,115,8,14,115*,2,104,104,109,104,104
O=C(NCC1CCCO1)C(c1cccs1)N(Cc1ccccc1Cl)C(=O)c1ccc(-c2ccccc2)[nH]1 (stereo unspecified),87,119,178*[activator],99,14,7,99*,2,101,98,102,99,92
Nc1ccc(-c2ccc(N)cc2C(F)(F)F)c(C(F)(F)F)c1,204*[activator],101,110,118,123*,24,118*,-2,101,101,97,97,105
Cc1ccc2nc(-c3ccc(NC(=O)CN4C(=O)c5ccccc5C4=O)cc3)sc2c1,108,99,100,100,11,19,.,.,.,.,.,.,.
OCCC1CN(Cc2nc3c(s2)CCCC3)CCN1CCc1ccccc1 (stereo unspecified),103,99,101,99,5,17,.,.,.,.,.,.,.
O=C(NCc1ccc2c(c1)OCO2)NC12CC3CC(CC(C3)C1)C2,137,149*[activator],162,136,21,15,136*,0,92,89,88,82,223*[activator]
CCO[C@@H]1OC(C(=O)N2CCN(Cc3ccc4c(c3)OCO4)CC2)=C[C@H](c2cn(C(C)=O)c3ccccc23)[C@H]1CCCO,167*[activator],107,123,137,7,19,137*,-1,105,104,109,105,111
NC(=O)c1ccccc1OCC(=O)Nc1ccc(Cl)c(Cl)c1,?,102,104,103,9,.,.,.,.,.,.,.,.
Cc1ccc(NC(=O)c2ccc(OCc3c(C)noc3C)cc2)cc1,?,53*,27,23*,1,.,.,0,101,106,106,106,104
Cc1ccc(/C=N/n2c(-c3ccncc3)n[nH]c2=S)cc1,58,51*,-29,63,3,11,63*,2,108,123,109,112,98
Cc1cccc(N2CCN(C(=O)Cn3sc4nc(C)cc(C)c4c3=O)CC2C)c1 (stereo unspecified),104,72,22*,94,3,16,94*,2,63*,121,12*,99,2.5*

# Source: PubChem BioAssay
